Screens: PubChem BioAssay, Broad Institute
ALR inh: inhibitors of human ALR sulfhydryl oxidase, primary screen, biochemical, H2O2 detection, HRP-luminol luminescence, single point; inhibition, % (concentration not given with the values); 290,000 tested, 3.8% active; purified ALR, DTT oxidation; FAD-linked sulfhydryl oxidase ALR (Homo sapiens), P55789;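 active = mean replicate inhibition above about 79%, with every replicate also reaching it, limit read from the data; inconclusive = only one of the two criteria met; inactive = mean below limit and not every replicate reaching it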
Target sequence (P55789 whole entry, looked up): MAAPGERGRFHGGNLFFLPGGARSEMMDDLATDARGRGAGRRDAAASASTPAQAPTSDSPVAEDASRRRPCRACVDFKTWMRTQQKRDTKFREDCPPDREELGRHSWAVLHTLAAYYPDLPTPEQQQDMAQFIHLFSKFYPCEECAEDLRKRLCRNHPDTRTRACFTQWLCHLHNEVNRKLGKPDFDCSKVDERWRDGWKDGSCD
Mot1-301 SUMO: yeast Mot1-301 growth rescue at high temperature, primary screen, SUMOylation pathway inhibitor project, S. cerevisiae, ATP luminescence, 38.5C; S. cerevisiae Mot1-301 growth rescue; percent above DMSO median, 100 means doubled; growth rescue, % at 18.8 µM; 320,000 tested, 1% active;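 active = every valid replicate shows activation above 250% relative to neutral control wells; inactive = the rest, any valid replicate at or below 250%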;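 also: OY570 slx delta 5 strain wells were the positive control but not used for scaling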
HIF act: HIF pathway transcriptional activators, primary screen, cell-based, U2OS HRE-luciferase, luminescence. activation, % at 7.5 µM (by protocol). U2OS HRE-luciferase reporter; normalized: DMSO 0%, desferrioxamine 100%. 300,000 tested, 0.32% active;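 active = mean activation of at least 10% of the iron chelator positive control signal, with at least half of replicates also reaching 10%; inconclusive = mean and replicate majority disagree about reaching 10%; inactive = mean and most replicates under 10%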
AI-2 QS modul: Vibrio harveyi AI-2 quorum sensing modulators, primary screen, JMH597 strain, luminescence/OD600 ratio | Vibrio harveyi JMH597 AI-2 luminescence/OD600 ratio, 9 h; hits give low values; strain lacks LuxN and CqsS sensors; 0 = neutral-control median | 300,000 tested, 0.4% active | activity change, % at 7.5 µM; in the data active = activity change below about -75%, passing the limit was not always enough; inconclusive = no clear call, values can overlap the other calls;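 also: luminescence divided by OD600 gain over 9 h not by final OD600 alone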
* hit, by the source's call; u = inconclusive; x = no result shown. Sampled rows, rich in hits. Any-hit rate of the full collection: about 4.8%.

SMILES	ALR inh	Mot1-301 SUMO	HIF act	AI-2 QS modul
COc1ccc(NC(=O)CSc2nn3c(=O)c(C)nnc3s2)cc1	65	13	0	22
O=C(COC(=O)COc1ccc(Br)cc1)NCc1ccccc1	-18	2	x	x
O=C(O)CC(Sc1n[nH]c(=S)s1)C(=O)O (stereo unspecified)	25	284	x	22
COc1ccc(NC2c3ncccc3C(=O)N2Cc2cccs2)cc1 (stereo unspecified)	96*	89	0	11
COc1cccc(C(=O)N(C)c2nnc(-c3ccncc3)s2)c1	-15	1	1	6
CCOC(=O)C1CCN(C(=O)c2cc(S(=O)(=O)N3CCOCC3)c(Cl)cc2Cl)CC1	2	285*	0	34
O=C(O)c1ccc(N/N=C/c2ccc(-c3ccccc3Cl)o2)cc1	x	30	-1	-95*
CCOc1ccc(N2C(=O)CC(Sc3n[nH]c(-c4ccccc4)n3)C2=O)cc1 (stereo unspecified)	99*	72	0	60
O=C(Cn1nnc2ccccc2c1=O)NC1CCCc2ccccc21 (stereo unspecified)	-2	2	0	25
COc1ccc(CNC(=O)CSc2ncnc3ccccc23)cc1OC	89*	-11	0	14
O=C(Cn1cccc1C(=O)c1ccccc1)NCc1ccc(Cl)cc1	97*	x	1	-5
CC(C)CC(O)(CC(C)C)C(=O)NNc1ccccc1	99*	1	0	33
O=C(CSc1nnc(CNC(=O)c2ccccc2F)o1)Nc1ccc2c(c1)OCO2	99*	-5	0	7
CCN(CC(=O)NCc1cccs1)C(=O)CCC(=O)c1ccc(C)cc1	-1	-8	1	18
C=CCc1cc(/C=C2/NC(=O)N(CC(=O)OC)C2=O)cc(OC)c1O	98*	-30	-1	-1
COC(=O)c1cccc(NC(=O)CSc2nc3cccnc3n2C)c1	98*	-7	x	x
OCCCNc1nc(-c2ccccc2)c2cc(Br)ccc2n1	-1	826*	-20	18
COCCc1nc2ccc(C(=O)N(C)Cc3cccc(-n4nc(C)cc4C)c3)cc2o1	-9	-14	1	20
O=S(=O)(c1ccc(F)cc1)N1CCN(C(=S)NCC2CCCO2)CC1 (stereo unspecified)	0	-20	-8	11
CC1CC(C)CN(C(=O)C(C)N2CCN(S(=O)(=O)c3cccs3)CC2)C1 (stereo unspecified)	-2	-20	x	x
CCN(CCCNC(=O)C1CCN(S(=O)(=O)N2CCC3(CC2)OCCO3)CC1)c1ccccc1	99*	-25	0	10
O=C(O)CCCC(=O)N1N=C(c2ccccc2)CC1c1ccc2c(c1)OCO2 (stereo unspecified)	x	-10	0	13
O=C(CSc1nc(=O)n2ccccc2n1)N1CCC(Cc2ccccc2)CC1	17	-3	0	27
O=[N+]([O-])c1cc(/C=N/O)ccc1Oc1cccc(Cl)c1	u	-1	0	-7
COc1ccccc1-c1cc(C(F)(F)F)nc(S(C)(=O)=O)n1	91*	x	16*	33
SMILES	ALR inh	Mot1-301 SUMO	HIF act	AI-2 QS modul
COc1ccc(CCC(=O)OCC(=O)NCc2ccccc2)cc1	-4	4	x	x
O=S(=O)(c1cccs1)n1nnc2ccccc21	-4	x	0	-1
c1cc2c(c(NCc3ccncc3)c1)CCCC2	99*	47	-30	3
C/C(=N\NC(=O)c1cccc(Br)c1)c1ccccn1	15	13	1	10
Cc1cc(C)c2nc(-c3ccccn3)cc(C(=O)NCc3ccco3)c2c1	89*	-6	1	8
O=C(N/N=C/c1coc2ccccc2c1=O)c1cc(Br)c(O)c(Br)c1	98*	-42	-1	70
Cn1c(C2CCCCC2)nc2cc(N)ccc21	89*	-4	-10	22
CCC(/C=C1\Sc2ccc(OC)cc2N1CCO)=C\c1sc2ccc(OC)cc2[n+]1CCO	9	-5	x	x
COc1cc(O)c(CCC(=O)c2ccc(OC)c(OC)c2)c(OC)c1	26	232	-18	1
Cn1c(CO)nc2cc(N)ccc21	80*	-1	0	2
Cc1cnc(SCCc2ccncc2)nc1C	99*	3	0	26
C/C(=N/Nc1ncc(Br)cn1)c1ccc(Br)cc1	1	-3	-38	17
CCOC(=O)N1CCN(C(=O)CS(=O)Cc2nc(-c3ccc(OC)c(OC)c3)oc2C)CC1 (stereo unspecified)	99*	-6	-1	2
Nc1nnc(SCC(=O)N2CCN(c3ccccc3)CC2)n1-c1ccccc1	98*	38	-1	10
CC(NC(=O)C(=O)N1CCCCC1)C(c1cccs1)N1CCN(c2ccc(F)cc2)CC1 (stereo unspecified)	98*	1	0	11
COc1ccc(C(=S)Nc2ccc(N(C)C)cc2)cc1	99*	7	1	8
CC(C)n1c(/C=C/[C@H](O)C[C@H](O)CC(=O)O)c(-c2ccc(F)cc2)c2ccccc21	99*	-29	x	x
Clc1ccc(Cn2nnc(-c3ccccc3)n2)cc1	2	-11	1	-81*
CCCCC(=O)NC(c1ccc(N(C)C)cc1)c1ccc2cccnc2c1O (stereo unspecified)	60	13	89*	x
COc1ccc(-n2cnc3cc(NCc4cccs4)ccc32)cc1	95*	50	1	-24
CCn1c(O)c(/C=N/n2cnnc2)sc1=S	98*	-10	0	-5
Cc1ccc(S(=O)(=O)NCc2ccc(C(=O)N3CCN(c4ccc([N+](=O)[O-])cc4)CC3)cc2)cc1	-2	114	1	30
CCCOc1cccc(C(=O)N/N=C/c2coc3ccccc3c2=O)c1	97*	102	x	47
COc1ccccc1-c1cc(C(F)(F)F)nc(N2CCCCC2)n1	-3	-19	0	-3
CC(=O)N(C(C)=O)n1c(C)nc2sc3c(c2c1=O)CCCC3	97*	-8	-1	3
SMILES	ALR inh	Mot1-301 SUMO	HIF act	AI-2 QS modul
Cc1ccc2nccc(C(=O)N3CCCC(Nc4ccc(F)cc4)C3)c2c1 (stereo unspecified)	98*	1	0	13
CCN(c1ccc(OC)cc1)S(=O)(=O)c1ccc2c(c1)CC(C)N2C(=O)C1CC1 (stereo unspecified)	-5	-6	0	25
Cc1cc(=O)[nH]c(N/N=C/c2c(F)c(F)c(F)c(F)c2F)n1	76*	-2	0	0
O=C(Cc1ccccc1)N/N=C/c1cccs1	-4	-5	0	-19
COc1ccc(-c2cc(C(=O)NN)[nH]n2)cc1	45	-10	2	9
CC(=O)c1ccc(-c2ccc(C(=O)NC3CCCCCC3)o2)cc1	98*	-9	0	13
Nc1ccc(Sc2cnn(-c3ccccc3)c(=O)c2Cl)cc1	92*	63	0	1
COc1ccc2[nH]c3c(NCc4ccco4)ncnc3c2c1	98*	-16	7	15
Cc1nnsc1-c1nnc(SCC(=O)c2ccccc2)n1C1CC1	84*	-2	0	23
